Drawing on the OligoGym collection, this text covers sensor-assay potency score (higher = more potent) for 40 sequences.
Further: reference of the scale not given here.

The first assay addresses SLC50A1. Briefly: pooled miR-30 sensor sort-seq; sequence = guide strand. The following applies: shRNA.
As to TTCCTGTCTTGCTCCTGGGGGT, the sensor-assay potency score (higher = more potent) was -0.7.
The same measure, in the same setting: with TGATTTAGTTTGAATCACCTTA the figure was 0.457.
The same measure, in the same setting: with TTGATTTAGTTTGAATCACCTT the figure was -0.06.
The sequence TCGCATGTGCCTGAGGTCCGAG displayed a sensor-assay potency score (higher = more potent) of -1.22.
Same read-out and setting: with TAGTTTGAATCACCTTAGCCAA the figure was -1.16.
Still for that read-out and setting: with TTAGTTTGAATCACCTTAGCCA the figure was 0.6; with TCTGACGTTGTCCACACTCCGG, -1.36; with ATATAGGGATCTCTGAGTCGAA, -0.899.
On the same count and under the same terms, with TTATCCTCAAAGTCATCTCTTG the figure was -0.683; with TTGGACACCATGATATAGGGAT, 0.348.
In turn, TCTGAGTCGAAACCCATAGAGG returned a sensor-assay potency score (higher = more potent) of -1.58.

In the next assay the target is SLC5A9. The assay is described as above. The following applies: shRNA.
AGGAACACCACAAACACTCTGC: the sensor-assay potency score (higher = more potent) is -0.94.
On the same count and under the same terms, with TTAACAAGTCATGTCTCTCCAA the figure was -0.0979; with TTCTTTGGCAGACATCAGGGTC, -0.689; with TAGTCCATTGTCTAAGAGCTTT, -1.07.
Still for that read-out and setting: with TAACAAGTCATGTCTCTCCAAC the figure was -0.907; with TAGGCGTGCAGACCAACTCTGG, -1.48; with TTGTCTAAGAGCTTTCTGCCCA, -0.317.
Sequence TGTTGGAACATCCCACTCGGGC displayed a sensor-assay potency score (higher = more potent) of -1.24.
Same read-out and setting: with TGGTCTGTGCACCAACACCAGG the figure was -1.88; with TTGTTTAATCTGTCTACACTGA, -0.279.
In the case of TTAGAGAGTAGGAAGAGGCAGA, the sensor-assay potency score (higher = more potent) stood at 0.115.
Still for that read-out and setting: with TTCTACTCTCAAGACACACATT the figure was -0.868.

The next assay has as its target SLC6A11. The assay is described as above. As to conditions: shRNA.
Sequence TAGGAGAAAAAGATCTGCGTTC showed a sensor-assay potency score (higher = more potent) of -0.00212.
For TAGGAGATAACAGACAAGGCTA, the sensor-assay potency score (higher = more potent) was determined as 0.294.
Still for that read-out and setting: with TAGAACTTGATGCCCTCTGAGG the figure was -1.22; with TACAAGTAGAACTTGATGCCCT, 0.00476; with TTCTGCAGAGACACATGGCTGT, 0.541.
The same measure, in the same setting: with TCAATGTTATCATAGAACCGGT the figure was -0.663; with TTAACTGTCACCATCCGTGGGC, 0.397.
On the same count and under the same terms, with ATAATTGTTATAACTTCCCAGA the figure was -0.808; with TTATCATAGAACCGGTTGCTTC, -1.38; with TTCACTTGTGAACTGCCCCAGA, -0.108.
TCATTAACTGTCACCATCCGTG came in with a sensor-assay potency score (higher = more potent) of -0.565.
The same measure, in the same setting: with TTCAATGTTATCATAGAACCGG the figure was -0.488.

Another assay has as its target SLC6A17. The description is as above. As to conditions: shRNA.
Regarding ATATATAGTGCCACACACCGAT, the sensor-assay potency score (higher = more potent) was determined as 0.0995.
Still for that read-out and setting: with TACTGCAGCTTACTGTTCCAGG the figure was -0.506.
The same measure, in the same setting: with TAGTGCCACACACCGATGCTGC the figure was -1.34; with TACATCTCCATGTAGTCCTTTG, -1.15; with TATATAGTGCCACACACCGATG, -1.62.
